Assay results taken from PubChem BioAssay AID1159580 (chemical genetic matrix, 2015).
Among all 5,500 compounds or so, about 2,000 (36%) were called active. Another 18% or so got no clear call; they are omitted. Rule as the data show it: active = normalized growth mostly below about 0.91 (no sharp cut-off); inconclusive = no clear call, values can overlap the other calls; inactive = mostly above about 0.92. Some of the results follow.

Experiment: chemical genetic growth profiling, strain panel (AID 1159580);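 also: tested at 20 µM; growth read once vehicle control cultures reached saturation at 30 °C; 1 = growth at the plate median or of vehicle wells; lower values mean less growth of the strain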
Settings: S. cerevisiae deletion strains, growth OD

Measured: normalized growth

CN(C)c1ccc(/C=C/c2ccc3ccccc3[n+]2C)cc1
inactive: locus YAR019C, strain CDC15, stronger effect = lower value 0.966 | locus YBL105C, strain PKC1, stronger effect = lower value 0.961 | locus YBR135W, strain CKS1, stronger effect = lower value 0.974 | locus YBR136W, strain MEC1, stronger effect = lower value 0.956 | locus YBR160W, strain CDC28, stronger effect = lower value 0.959 | locus YDL017W, strain CDC7, stronger effect = lower value 0.969 | locus YDL028C, strain MPS1, stronger effect = lower value 0.976 | locus YDL101C, strain DUN1, stronger effect = lower value 0.988 | locus YDL108W, strain KIN28, stronger effect = lower value 0.965 | locus YDL132W, strain cdc53, stronger effect = lower value 0.975 | locus YDL214C, strain PRR2, stronger effect = lower value 0.817 | locus YDR052C, strain DBF4, stronger effect = lower value 0.954 | locus YDR054C, strain cdc34, stronger effect = lower value 0.965 | locus YDR226W, strain ADK1, stronger effect = lower value 0.961 | locus YDR477W, strain SNF1, stronger effect = lower value 0.83 | locus YER123W, strain YCK3, stronger effect = lower value 0.799 | locus YER133W, strain GLC7, stronger effect = lower value 0.801 | locus YFL009W, strain cdc4, stronger effect = lower value 0.976 | locus YFL029C, strain CAK1, stronger effect = lower value 0.978 | locus YFR003C, strain YPI1, stronger effect = lower value 0.959 | locus YFR019W, strain FAB1, stronger effect = lower value 0.87 | locus YFR028C, strain CDC14, stronger effect = lower value 0.967 | locus YGR040W, strain KSS1, stronger effect = lower value 0.798 | locus YGR052W, strain FMP48, stronger effect = lower value 0.745 | locus YGR092W, strain DBF2, stronger effect = lower value 0.775 | locus YHR082C, strain KSP1, stronger effect = lower value 0.806 | locus YHR205W, strain SCH9, stronger effect = lower value 0.64 | locus YIL147C, strain SLN1, stronger effect = lower value 0.959 | locus YJL095W, strain BCK1, stronger effect = lower value 0.666 | locus YJL128C, strain PBS2, stronger effect = lower value 0.943 | locus YJL157C, strain FAR1, stronger effect = lower value 0.733 | locus YJR016C, strain ILV3, stronger effect = lower value 0.983 | locus YJR066W, strain TOR1 (second series), stronger effect = lower value 0.928 | locus YJR066W, strain TOR1, stronger effect = lower value 0.607 | locus YKL048C, strain ELM1, stronger effect = lower value 0.899 | locus YKL067W, strain YNK1, stronger effect = lower value 0.798 | locus YKL101W, strain HSL1, stronger effect = lower value 0.815 | locus YKL193C, strain SDS22, stronger effect = lower value 0.982 | locus YKL203C, strain TOR2, stronger effect = lower value 0.823 | locus YLR133W, strain CKI1, stronger effect = lower value 0.816 | locus YLR403W, strain SFP1, stronger effect = lower value 0.672 | locus YML070W, strain DAK1, stronger effect = lower value 0.811 | locus YMR001C, strain CDC5, stronger effect = lower value 0.978 | locus YMR205C, strain PFK2 (second series), stronger effect = lower value 0.887 | locus YMR277W, strain FCP1, stronger effect = lower value 0.976 | locus YNL006W, strain LST8, stronger effect = lower value 0.979 | locus YNL161W, strain CBK1, stronger effect = lower value 0.977 | locus YNL183C, strain NPR1, stronger effect = lower value 0.782 | locus YNL207W, strain RIO2, stronger effect = lower value 0.962 | locus YNL222W, strain SSU72, stronger effect = lower value 0.968 | locus YOL078W, strain AVO1, stronger effect = lower value 0.984 | locus YOL136C, strain PFK27, stronger effect = lower value 0.786 | locus YOR061W, strain CKA2, stronger effect = lower value 0.69 | locus YOR119C, strain RIO1, stronger effect = lower value 0.833 | locus YOR329C, strain SCD5, stronger effect = lower value 0.965 | locus YPL031C, strain PHO85, stronger effect = lower value 0.807 | locus YPL153C, strain RAD53, stronger effect = lower value 0.833 | locus YPL204W, strain HRR25, stronger effect = lower value 0.726 | locus YPL209C, strain IPL1, stronger effect = lower value 0.966 | locus YPR025C, strain CCL1, stronger effect = lower value 0.969 | locus YPR106W, strain ISR1, stronger effect = lower value 0.977 | locus YPR111W, strain DBF20, stronger effect = lower value 0.96 | strain NNK1, stronger effect = lower value 0.97 | strain TSCII, stronger effect = lower value 0.966
active: locus YHR030C, strain SLT2, stronger effect = lower value 0.532 | locus YHR079C, strain IRE1, stronger effect = lower value 0.49 | locus YLR113W, strain HOG1, stronger effect = lower value 0.677 | locus YNL020C, strain ARK1, stronger effect = lower value 0.61 | locus YNL307C, strain MCK1 (second series), stronger effect = lower value 0.589 | locus YOR231W, strain MKK1, stronger effect = lower value 0.548 | locus YPL256C, strain CLN2, stronger effect = lower value 0.626
